KB-V1 MDR tox = KB-V1 MDR subline cytotoxicity. KB-V1 MDR cells viability, CellTiter-Glo, 72 h. Potency, µM (doses to about 46.1 µM), hits mostly cytotoxic. 400,000 tested, 3.4% active. AID 1347076; further: nearly all actives have a fitted effect of over 60% in size
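Potencies derive from concentration-effect curves fitted to normalized luminescence (CellTiter-Glo) of KB-V1 cells treated for 72 h at 37 degrees C in phenol-red-free DMEM containing 10% FBS.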
MCF10A rereplic = DNA re-replication induction in MCF 10a cells; MCF 10A DNA re-replication, Hoechst nuclear intensity, 48 h; Potency, µM (top dose mostly 46.1 µM), most hits filed as activators; AID 624296; 350,000 tested, 2.9% active; further: nearly all actives have a fitted effect of over 50% in size
ELG1 repair inh = inhibitors of ELG1-dependent DNA repair in HEK293T cells; HEK293T ELG1-luciferase reporter, luminescence, 16 h; DNA damage induced by 5-fluorouridine; Potency, µM (top dose mostly 46.1 µM), most hits filed as inhibitors; 330,000 tested, 2.3% active; AID 504467; further: nearly all actives have a fitted effect of over 55% in size
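Luminescence from the luciferase reporter, measured 30 min after ONE-Glo reagent at room temperature, was the read-out. Beforehand, 2,000 cells per well were exposed for 16 hr at 37 °C to 5-fluorouridine together with compound or vehicle.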
KB-3-1 cytotox = KB-3-1 parental cell cytotoxicity. AID 1347075. KB-3-1 viability, CellTiter-Glo ATP luminescence, 72 h. 400,000 tested, 1.4% active. Potency, µM (top dose mostly 46.1 µM), hits mostly cytotoxic; further: nearly all actives have a fitted effect of over 60% in size
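Parental KB-3-1 adenocarcinoma cells in phenol-red-free DMEM with 10% FBS were pin-treated with compounds at several concentrations, incubated 72 h at 37 °C, and viability read by CellTiter-Glo luminescence; concentration-effect curves were fitted after normalization.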
SW480 rereplic = induces DNA re-replication in SW480 colon adenocarcinoma cells; SW480 DNA re-replication, Hoechst DNA content imaging, 48 h; Potency, µM (titrated, usually from 46.1 µM), usual class: activators; 340,000 tested, 1.8% active; AID 624297; further: nearly all actives have a fitted effect of over 55% in size
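Compounds, transferred as 23 nL by pin tool, were incubated with cells for 48 hr; DNA content per nucleus was then quantified by Hoechst staining and fluorescence plate imaging.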
Of the large screens only hits and unclear results are named; the others gave an inactive call. Sampled rows, rich in hits. Any-hit rate of the full collection: about 8.2%. The call rests on the fitted dose curve; in most records, active means well fitted curve in the direction sought with a large enough effect; inconclusive means small, poorly fitted or top-dose-only effect, or another doubt; inactive means no such curve, though single readings can be large; an effect the other way counts as inactive or inconclusive.

Cc1ccc(-c2nc(C(=O)NCc3ccc(Cl)cc3)c3n2CCCCC3)cc1	KB-V1 MDR tox 13µM, KB-3-1 cytotox inconclusive (no result: MCF10A rereplic, ELG1 repair inh, SW480 rereplic)
O=C([C@@H]1CC=C[C@@H]2CCN(C3CCCCC3)C(=O)[C@@H]21)N1CCOCC1	none (no result: MCF10A rereplic, ELG1 repair inh, SW480 rereplic)
COc1ccc(S(=O)(=O)Nc2cc3c4c(c2)CCC(=O)N4CCC3)cc1C	KB-V1 MDR tox inconclusive
O=C(OCc1cn([C@H]2CN(CC3CCCCC3)[C@@H](c3ccccc3)C[C@@H]2O)nn1)c1ccccc1	none (no result: MCF10A rereplic, ELG1 repair inh, SW480 rereplic)
COc1ccccc1CNC(=O)COC(=O)c1c(C)nn(-c2ccccc2)c1Cl	ELG1 repair inh inconclusive
COc1ccc(NC(=O)CCNS(=O)(=O)c2ccc3c(c2)CCCC(=O)N3)cc1	none (no result: MCF10A rereplic, ELG1 repair inh, SW480 rereplic)
Cc1ccc(Cn2nc(C)c(C(=O)NCC(c3cccs3)N3CCOCC3)c2Cl)cc1 (stereo unspecified)	KB-V1 MDR tox inconclusive, ELG1 repair inh 5.6µM
CC1=NN(c2ccccc2)C(=O)C1=Cc1ccccc1	KB-V1 MDR tox inconclusive (no result: MCF10A rereplic, ELG1 repair inh, SW480 rereplic)
CC(C)C(=O)NC(c1ccco1)c1ccc2cccnc2c1O (stereo unspecified)	KB-V1 MDR tox 4.6µM, MCF10A rereplic inconclusive, ELG1 repair inh 2.9µM, KB-3-1 cytotox 4.1µM, SW480 rereplic 3.7µM
CCC1=Nc2cc(C(=O)NCCN(CC)CC)ccc2Sc2ccccc21	none (no result: MCF10A rereplic, ELG1 repair inh, SW480 rereplic)
COc1cccc(OC)c1C(=O)OCC(=O)NCC1CCCCC1	none (no result: MCF10A rereplic, ELG1 repair inh, SW480 rereplic)
C=CCN1C(=O)c2ccc(C(=O)N(CCC)CC(=O)Nc3ccccc3C)cc2C1=O	none
COc1cc2c(cc1OC)C1=C(C#N)CC/C(=N\S(=O)(=O)c3ccccc3)N1CC2	KB-V1 MDR tox inconclusive, ELG1 repair inh inconclusive
COc1cccc(N2CCN(c3ncnc4c3nc3n4CCCCC3)CC2)c1	KB-V1 MDR tox inconclusive, KB-3-1 cytotox 16µM (no result: MCF10A rereplic, ELG1 repair inh, SW480 rereplic)
CCc1ccc(Nc2cc(C)nc3nc(Cc4ccc(Cl)cc4)nn23)cc1	KB-V1 MDR tox inconclusive, KB-3-1 cytotox 21µM (no result: MCF10A rereplic, ELG1 repair inh, SW480 rereplic)
CCN(CC)C(=O)c1sc2nc(-c3ccc(OC)cc3)cn2c1C	KB-V1 MDR tox 3.7µM, ELG1 repair inh inconclusive
Cc1ccc2[nH]c3c(=O)n(CC(=O)Nc4ccccc4N4CCN(C)CC4)ncc3c2c1	MCF10A rereplic inconclusive, ELG1 repair inh inconclusive, SW480 rereplic 21µM
CCC1=C(Nc2ccccc2)COC1=O	none (no result: MCF10A rereplic, ELG1 repair inh, SW480 rereplic)
O=C(COc1ccc(C(=O)c2ccccc2)cc1)NCC1CCCCC1	MCF10A rereplic 18µM
CCCOc1ccc(C(=O)Nc2ccc(CN3CCOCC3)cc2)cc1	MCF10A rereplic inconclusive
O=C(N/N=C/c1ccsc1)c1cc(-c2ccncc2)nc2ccccc12	KB-V1 MDR tox 8.2µM, MCF10A rereplic 9.2µM, KB-3-1 cytotox 2.59µM, SW480 rereplic 7.31µM
CC1CCC2(CC1)NC(=O)N(CC(=O)Nc1ccc(C(N)=O)cc1)C2=O (stereo unspecified)	none
O=C(CSc1nc2ccccc2[nH]1)Nc1ccc(N2CCOCC2)cc1	none (no result: KB-V1 MDR tox, KB-3-1 cytotox)
Cc1cc(C)cc(C(=O)N(Cc2ccco2)c2c(N)n(Cc3ccccc3)c(=O)[nH]c2=O)c1	none
O=c1cc(-c2ccccc2Cl)oc2c(NS(=O)(=O)c3ccccc3OC(F)(F)F)ccc(O)c12	KB-V1 MDR tox inconclusive, MCF10A rereplic inconclusive, ELG1 repair inh inconclusive, KB-3-1 cytotox inconclusive
Cn1nccc1C(=O)Nc1cccc(C(F)(F)F)c1	none
COc1ccccc1OCC(=O)NNC(=O)Nc1ccc(Cl)cc1	KB-V1 MDR tox 10µM, MCF10A rereplic 23µM, KB-3-1 cytotox 18µM, SW480 rereplic 18µM
COc1ccc(Cc2nnc(NC(=O)CS(=O)(=O)Cc3ccccc3)s2)cc1	none (no result: ELG1 repair inh)
Cc1ccc(-c2nc3ncccn3c2Nc2ccccc2C)o1	none
Cc1ccc(S(=O)(=O)N2CCOCC2)cc1N/N=C(\C#N)c1nc2ccccc2[nH]1	ELG1 repair inh 8.2µM
CCOP(=O)(OCC)C1NC(=O)N(c2ccccc2)C1=O (stereo unspecified)	ELG1 repair inh inconclusive
O=C(NCc1cccnc1)c1sc2ccccc2c1Cl	ELG1 repair inh inconclusive, KB-3-1 cytotox inconclusive
CS(=O)(=O)N1CCN(c2ccc(C(=O)NC34CC5CC(CC(C5)C3)C4)cc2[N+](=O)[O-])CC1	none
COc1ccc(C(=O)NC2CCCc3c2cnn3-c2cc(F)cc(F)c2)c(OC)c1OC (stereo unspecified)	KB-V1 MDR tox 18µM, MCF10A rereplic inconclusive, ELG1 repair inh inconclusive, KB-3-1 cytotox inconclusive
CCn1nccc1NC(=O)c1csc([C@@H]2O[C@H](CO)[C@H](O)[C@H](O)[C@H]2O)n1	none (no result: MCF10A rereplic, ELG1 repair inh, SW480 rereplic)
O=C(Nc1ccc(Cl)c([N+](=O)[O-])c1)c1ccc(NCCCN2CCOCC2)c([N+](=O)[O-])c1	KB-V1 MDR tox 4.61µM, MCF10A rereplic inconclusive, SW480 rereplic 2.91µM
Cc1sc2ncnc(SCC(=O)Nc3ncccc3O)c2c1C	KB-V1 MDR tox inconclusive, KB-3-1 cytotox inconclusive
O=C(Nc1ccc2oc(-c3cccc(F)c3)nc2c1)c1ccc2ccccc2c1	none (no result: MCF10A rereplic, ELG1 repair inh, SW480 rereplic)
N#C/C(=C\c1cn(Cc2ccccc2F)c2ccccc12)C(=O)NCc1ccco1	MCF10A rereplic 18.4µM
CCC1(c2ccc(F)cc2)NC(=O)N(CC(=O)NC2CCCC(C)C2C)C1=O (stereo unspecified)	KB-V1 MDR tox 16µM
COc1ccc(NC(=O)Nc2cnccn2)c(OC)c1	KB-V1 MDR tox 5.8µM, KB-3-1 cytotox 5.2µM
